Source: PubChem (National Center for Advancing Translational Sciences (NCATS))
D2 ag-1 = agonists of human D2 dopamine receptor (beta-arrestin); P14416; DiscoveRx PathHunter D2 beta-arrestin, luminescence, 90 min; 100% = 57 uM dopamine signal; activation, % (concentration not given with the values); hit rate 0.084% among 360,000; in the data active means activation above about 40%; inconclusive means between about 15% and that limit
Target sequence (P14416 whole entry, looked up): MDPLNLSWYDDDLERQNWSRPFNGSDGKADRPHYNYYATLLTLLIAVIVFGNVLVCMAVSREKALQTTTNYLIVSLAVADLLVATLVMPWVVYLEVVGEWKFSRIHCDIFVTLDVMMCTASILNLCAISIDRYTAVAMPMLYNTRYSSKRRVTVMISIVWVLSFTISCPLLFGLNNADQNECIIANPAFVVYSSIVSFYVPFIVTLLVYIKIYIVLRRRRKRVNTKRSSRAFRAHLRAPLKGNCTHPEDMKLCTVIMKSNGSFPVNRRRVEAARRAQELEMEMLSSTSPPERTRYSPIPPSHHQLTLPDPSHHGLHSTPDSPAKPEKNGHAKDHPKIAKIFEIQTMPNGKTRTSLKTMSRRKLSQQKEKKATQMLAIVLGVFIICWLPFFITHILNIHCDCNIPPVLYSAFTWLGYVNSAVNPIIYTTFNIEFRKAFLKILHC
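DiscoveRx PathHunter D2 beta-arrestin cells (2,100/well) attached overnight, then compound-stimulated 90 min at 37 C in HBSS/10 mM HEPES/0.1% Tween-20 buffer; beta-galactosidase complementation read by luminescence after 1 h at ambient temperature. Dopamine 57 uM final (EC100) as control.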
D2 antag = antagonizes the human D2 dopamine receptor | P14416 | HEK293 TREx D2 cells, calcium flux, dopamine EC80 | inhibition, % at 10 µM | hit rate 2% among 340,000 | AID 485344; in the data active means inhibition above about 30%; inactive means below that, where a call was filed
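Overnight-induced (tetracycline, 30 C) HEK293 T-REx cells carrying force-coupled D2 receive a no-wash calcium dye, then compound, then EC80 dopamine at 180 s; signals are read kinetically throughout.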
D2 PAM-1 = positive allosteric modulators of human D2 dopamine receptor; hit rate 0.34% among 340,000; HEK293 T-REx D2, calcium flux, EC20 dopamine potentiation; potentiation, % at 10 µM; P14416; AID 485347;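 active means potentiation over 3 SD above the plate norm, cut at about 30% in these data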
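Primary screen. Calcium kinetics in induced HEK293 T-REx D2 cells: compound pre-addition 180 s, EC20 dopamine, 180 s more.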
D2 ag-2 = agonists of human D2 dopamine receptor; hit rate 0.53% among 340,000; activation, % at 2 µM; HEK293 T-REx D2 cells, calcium flux agonist mode;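 active means activation over 3 SD above normal in the single-dose calcium agonist read, cut at about 30% in these data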
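Tetracycline-induced HEK293 T-REx cells with force-coupled D2 receptor, plated overnight at 30 C, loaded with no-wash calcium dye. After a 10 s baseline, compound was pin-added and calcium flux read kinetically for 180 s; calcium rises flagged agonists.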
D2 PAM-2 = human D2 receptor positive allosteric modulation. potentiation, % (no concentration beside the values). DiscoveRx D2 beta-arrestin cells, luminescence, 90 min; 100% = 57 uM dopamine signal. hit rate 0.23% among 360,000. P14416; in the data active means potentiation above about 50%; inconclusive means mostly about 30% to 49%
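D2 cells co-treated with compound plus 50 nM dopamine (EC20) for 90 min at 37 deg C to detect potentiation. Beta-arrestin recruitment was read as enzyme-fragment luminescence after 1 h at ambient temperature. Full response was set by 57 uM dopamine.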
D3 ag = activates human D3 dopamine receptor beta-arrestin recruitment. shares compounds with D2 ag-2. hit rate 4% among 2,300. AID 720506. DiscoveRx D3 beta-arrestin cells, luminescence, 90 min. Potency, µM (top dose mostly 76.9 µM), actives largely listed as activators; further: nearly all actives have a fitted effect of over 70% in size
D2 ag-3 = D2 receptor agonism, beta-arrestin counterscreen | shares compounds with D2 ag-2 | DiscoveRx PathHunter D2 beta-arrestin, luminescence, 90 min; response scale: percent relative to full dopamine signal | Potency, µM (doses to about 76.9 µM), actives largely listed as activators | hit rate 5.9% among 2,300; further: nearly all actives have a fitted effect of over 70% in size
Large screens that a line does not name were inactive (follow-up assays come after a bar, where shown). A selection: hits, their analogues and other compounds. The true share with any hit is near 2.4%. Unless noted, the call rests on the fitted dose curve; in most records, active means well fitted activation curve with a large enough effect; inconclusive means small, poorly fitted or top-dose-only effect; inactive means flat fitted curve, though single readings scatter.

CCOC(=O)c1c(C)[nH]c(C)c1S(=O)(=O)N(C)CC(=O)Nc1ccc(CC)cc1	none (no result: D2 ag-1, D2 antag, D2 PAM-2)
Nc1c(Cl)ncnc1NCCO	none
COCCCNCCCCOc1ccc(Br)cc1Cl	D2 antag 65
COc1ccc2c(c1)OC[C@H]1[C@H]2N2C(=O)CN(C)C(=O)[C@@]2(C)[C@H]1c1ccccc1	none | D3 ag inactive | D2 ag-3 inactive
CCOc1ccc(NC(=O)Cn2c(=O)n(-c3ccccc3)c(=O)c3ccc(C(=O)NCc4ccc5c(c4)OCO5)cc32)cc1	none (no result: D2 ag-1, D2 antag, D2 PAM-2)
Cc1cccc(NC(=O)CS(=O)(=O)c2nc(-c3ccccc3)cn2-c2cccc(Cl)c2)c1C	none (no result: D2 ag-1, D2 antag, D2 PAM-2)
O=[N+]([O-])c1c(NCCO)cc(N2CCN(Cc3ccc4c(c3)OCO4)CC2)c2nonc12	D2 ag-2 40 | D3 ag inactive | D2 ag-3 inactive
O=[N+]([O-])c1ccc(NN=Cc2ccccc2O)nc1	none (no result: D2 antag, D2 PAM-1, D2 ag-2)
Cc1ccc(/C=C/C(=O)Nc2ncc(C)s2)o1	none
CSc1c(CC(=O)Nc2ccccc2C(F)(F)F)n(Cc2ccccc2)c2ccccc12	none | D3 ag inactive | D2 ag-3 inactive
CSCCC(NC(=O)c1ccccc1)C(=O)Nc1ccncc1 (stereo unspecified)	none
CCOC(=O)[C@H]1[C@H]2COc3ccc(Br)cc3[C@@H]2N2C(=O)CN(Cc3ccco3)C(=O)[C@@]12C	none | D3 ag inactive | D2 ag-3 inactive
CC(C)SCCCCOc1ccc2ccccc2c1	none | D3 ag inactive | D2 ag-3 inactive
O=C(COC(=O)CCc1c[nH]c2ccccc12)NCc1ccc2c(c1)OCO2	D2 ag-2 74 | D3 ag inactive | D2 ag-3 inactive
O=C(Cn1cncn1)N/N=C/c1cc([N+](=O)[O-])ccc1O	D2 antag 51.9 | D3 ag inactive | D2 ag-3 inactive
Cn1cc(C(F)(F)F)nc1-c1ccc(OCC(O)CNCCOc2ccc(O)c(C(N)=O)c2)cc1 (stereo unspecified)	D2 ag-1 inconclusive, D2 antag 72, D2 ag-2 90 | D3 ag inconclusive | D2 ag-3 inconclusive
COc1cc(CN2CCN(C(c3ccccc3)c3ccccc3)CC2)cc(OC)c1OC	none
Cc1ccc(-c2c(C(=O)N/N=C/c3ccoc3)nnn2-c2nonc2N)cc1	none | D3 ag inactive | D2 ag-3 inactive
N#Cc1ccc(C2=CC(=O)C[C@H](c3ccc(F)cc3)C2)cc1	none | D3 ag inactive | D2 ag-3 inactive
C/C(=N\NC(=S)Nc1cccc(C)c1)c1ccco1	D2 antag 67, D2 ag-2 70 | D3 ag inactive | D2 ag-3 inactive
CCN(CC(=O)Nc1ccc(OC)cc1)C(=O)Cc1ccc(OC)c(S(=O)(=O)N2CCOCC2)c1	none | D3 ag inactive | D2 ag-3 inactive
O=S(=O)(c1ccccc1)c1nnn2c1nc(NCc1ccccc1)c1cc(Cl)ccc12	none (no result: D2 ag-1, D2 antag, D2 PAM-2)
Nc1ccn(CC(=O)NCc2ccc3[nH]ccc3c2)c(=O)n1	none | D3 ag inactive | D2 ag-3 inconclusive
CC(C)(C)c1ccc(C(=O)N2CCN(CCNC(=O)C(=O)NCc3ccc(Cl)cc3)CC2)cc1	none | D3 ag inactive | D2 ag-3 inactive
CN(CC(=O)Nc1ccc(Cl)c(C(F)(F)F)c1)C(=O)C1CC(=O)N(CCc2ccccc2)C1 (stereo unspecified)	none | D3 ag inactive | D2 ag-3 inactive
OC(COc1ccccc1)CN1CCN(c2ncccn2)CC1 (stereo unspecified)	D2 antag 39 | D3 ag inactive | D2 ag-3 inactive
Cc1ccc(-c2c(C(=O)N/N=C/c3cccs3)nnn2-c2nonc2N)cc1	none (no result: D2 antag, D2 ag-2) | D3 ag inactive | D2 ag-3 inactive
NS(=O)(=O)c1ccc(-c2ccc(/C=N/Nc3ccc(C(=O)O)cc3)o2)cc1	D2 ag-1 inconclusive | D3 ag inactive | D2 ag-3 inactive
FC(F)(F)c1ccccc1CN1CCCC(N2CCN(c3ccccc3)CC2)C1 (stereo unspecified)	D2 antag 78, D2 ag-2 62 | D3 ag inactive | D2 ag-3 inactive
Cc1cc(OCc2cc(C(=O)NC3CCC3)no2)cc(C)c1Cl	D2 antag 43 | D3 ag inactive | D2 ag-3 inactive
COC(=O)C1CCN(Cc2nnc(-c3ccccc3)o2)CC1	D2 ag-1 inconclusive, D2 antag 65.6, D2 ag-2 45.0 | D3 ag 3.98µM | D2 ag-3 inactive
CCOC(=O)c1c(S(=O)(=O)N2CCC(C(=O)NCc3ccc(F)cc3)CC2)c(C)n(C)c1C	none (no result: D2 ag-1, D2 antag, D2 PAM-2)
Cc1cc(C)c2c(n1)SCCN2C(=O)Nc1ccc(C(=O)Nc2cc(Cl)ccc2C)cc1	none (no result: D2 ag-1, D2 antag, D2 ag-2, D2 PAM-2)
Cc1ccc(NC(=O)Cn2cc(S(=O)(=O)N3CCCC3)c(S(=O)(=O)N3CCCC3)c2)cc1C	none (no result: D2 ag-1, D2 antag, D2 PAM-2)
COc1cc(CNC(=O)C2CCCCN2S(=O)(=O)c2ccc(F)cc2)cc(OC)c1OC (stereo unspecified)	none (no result: D2 ag-1, D2 antag, D2 PAM-2)
Cc1cc(C)cc(OC2CCCCC2NS(=O)(=O)c2ccccc2)c1 (stereo unspecified)	D2 antag 36 | D3 ag inactive | D2 ag-3 inactive
CN(CC/C=C1/c2ccccc2CSc2ccccc21)CCCO	none
O=C(CC1SC(=Nc2ccc(O)cc2)NC1=O)Nc1ccccc1 (stereo unspecified)	none
COc1ccccc1-n1c(/C=C/c2c(C)n(C)c3ccccc23)nc2ccccc2c1=O	none (no result: D2 ag-1, D2 antag, D2 PAM-2)
COc1ccccc1C1CCN(Cc2cccc(C(=O)N3CCC(O)CC3)c2)CC1	D2 antag 75.5, D2 ag-2 74.7 | D3 ag inactive | D2 ag-3 inactive
Cc1c(C(=O)OCC(=O)N2C(C)CCCC2C)oc2ccccc12 (stereo unspecified)	none | D3 ag inactive | D2 ag-3 inactive
CCN(CC)CCCNC(=O)c1cc(-c2ccc(OC)c(OC)c2)on1	none (no result: D2 ag-1, D2 antag, D2 PAM-2)
O=C(COc1ccc(Br)cc1)NNC(=O)c1ccc(-n2cncn2)c([N+](=O)[O-])c1	none | D3 ag inactive | D2 ag-3 inactive
O=C(Nc1nccs1)c1nc[nH]c1C(=O)N1CCc2ccccc2C1	none
CC(c1ccccc1)n1c(-c2cccs2)nc2c(c(=O)c3ccccc3n2C)c1=O (stereo unspecified)	none | D3 ag inactive | D2 ag-3 inactive
COc1ccc2cc(C=O)n(C)c2c1	none | D3 ag inactive | D2 ag-3 inactive
COc1ccc(OC)c(CN2CCN(C(=O)c3cccs3)CC2)c1	D2 ag-1 49, D2 antag 71, D2 ag-2 82, D2 PAM-2 inconclusive | D3 ag inactive | D2 ag-3 inconclusive
c1ccc(Cc2noc(CN3CCN(CCOc4ccccc4)CC3)n2)cc1	D2 antag 55.5, D2 ag-2 62.9 | D3 ag inconclusive | D2 ag-3 inactive
